Hits are enriched below; roughly 10% of the tested compounds scored in any of these assays.
GPT2 inhibitor: GPT2 alanine aminotransferase inhibition; 100,000 tested, 0.25% active; Potency, µM (series often up to 57.7 µM), without a hit: at the highest dose activity change, negative = inhibition, hits mostly inhibitors; AID 1671188; Recombinant GPT2, coupled pyruvate oxidase/HRP Amplex Red fluorescence; note: nearly all actives have a fitted effect of over 60% in size
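GPT2 10ng/uL, a-KG 250uM, L-Ala 2mM, HEPES pH7.5 + 0.0001% Tween; 30 min RT. Then Amplex mix (PO/HRP/ThPP), 30 min RT dark, fluorescence. AOA 50uM used as positive control.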
Luciferase inh: Photinus pyralis luciferase inhibition; P08659; purified P. pyralis luciferase, luminescence, biochemical; Potency, µM (highest dose often 115 µM), hits mostly inhibitors; 76,000 tested, 2.5% active; AID 1347043; note: nearly all actives have a fitted effect of over 65% in size
Target sequence (P08659 whole entry, looked up): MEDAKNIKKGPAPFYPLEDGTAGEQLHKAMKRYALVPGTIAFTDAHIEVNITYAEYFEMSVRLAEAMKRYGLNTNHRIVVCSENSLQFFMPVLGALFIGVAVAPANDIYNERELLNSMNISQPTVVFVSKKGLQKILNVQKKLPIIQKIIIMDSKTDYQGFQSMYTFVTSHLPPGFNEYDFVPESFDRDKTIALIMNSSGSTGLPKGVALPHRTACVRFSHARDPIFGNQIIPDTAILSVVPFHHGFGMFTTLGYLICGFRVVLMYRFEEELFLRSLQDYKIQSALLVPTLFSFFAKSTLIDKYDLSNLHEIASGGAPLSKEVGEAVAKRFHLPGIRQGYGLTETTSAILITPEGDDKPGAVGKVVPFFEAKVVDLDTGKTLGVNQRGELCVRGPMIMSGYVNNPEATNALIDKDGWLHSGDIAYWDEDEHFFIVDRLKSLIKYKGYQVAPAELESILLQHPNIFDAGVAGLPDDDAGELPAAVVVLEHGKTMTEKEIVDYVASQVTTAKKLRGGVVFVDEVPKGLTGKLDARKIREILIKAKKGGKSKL
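Purified 10nM P. pyralis luciferase with 10uM D-luciferin and 10uM ATP in 50mM Tris acetate pH 7.5, 10mM Mg acetate, 0.01% Tween-20, 0.05% BSA. qHTS titration; luminescence read by CCD imager.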
3T3 cytotox: cytotoxic compounds in NIH 3T3 cells; NIH 3T3 viability, CellTiter-Glo ATP luminescence, 48-72 h; AID 1345082; Potency, µM (top dose mostly 96.7 µM), for the others: at the highest dose activity change, negative = cytotoxicity, usual class: inhibitors; 94,000 tested, 4.3% active; note: nearly all actives have a fitted effect of over 55% in size
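ATP-dependent luminescence (CellTiter-Glo) served as the viability signal for NIH 3T3 cells treated with compound for 48 or 72 hr at 37 °C.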
HEK cytotox: cytotoxic compounds in HEK 293 cells | 94,000 tested, 6.6% active | HEK 293 viability, ATP luminescence (CellTiter-Glo), 48-72 h | AID 1345083 | Potency, µM (highest dose often 115 µM), without a hit: at the top dose activity change, negative = cytotoxicity, usual class: inhibitors; note: nearly all actives have a fitted effect of over 60% in size
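HEK 293 seeded at 250 cells/well receive compound via pintool. After 48 or 72 hr at 37 degree Celsius, 5% CO2 and 95% humidity, CellTiter-Glo is dispensed and luminescence read following 10 min at room temperature.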
hNpr1 antagonist: antagonists of human natriuretic peptide receptor Npr1 | Potency, µM (top dose mostly 46.3 µM), inactives show top-dose activity change, negative = inhibition, most hits filed as inhibitors | 76,000 tested, 1.6% active | HEK293 hNpr1 GloSensor cGMP, ANP-stimulated luminescence | P16066; calls by dose curve; note: nearly all actives have a fitted effect of over 60% in size
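Compound pre-incubated 30 min at room temperature on GloSensor-loaded HEK293 cells stably carrying hNpr1 and the pGS-40F cGMP biosensor. Stimulation uses hNppA at 0.1 nM final; luminescence is taken at baseline and 20 min post-agonist.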
Numbers without * were called inactive; i = inactive; u = inconclusive; x = not tested or not shown; [ ] = dose if it differs, or a comment. Unless noted, calls come from the whole dose curve; as a rule, active = well fitted curve in the direction sought with a large enough effect; inconclusive = small, poorly fitted or top-dose-only effect, or another doubt; inactive = no such curve, though single readings can be large; an effect the other way counts as inactive or inconclusive. % is set by controls: 0 for no effect and ±100 for the full control effect; potency is the fitted concentration of half-maximal effect.

SMILES	GPT2 inhibitor	Luciferase inh	3T3 cytotox	HEK cytotox	hNpr1 antagonist
CC(C)N1C[C@@H]2C[C@H]1C(=O)N(Cc1ccc(OC(F)(F)F)cc1)c1ccccc1O2	-14%[88.5 µM]	i	u	71µM*	-25%[70.6 µM]
COc1ccc(-c2onc(C)c2C(=O)NC2CCCc3ccccc32)cc1 (centres undefined)	i	28µM*	u	u	-5%
O=C(c1ccc(/C=C/c2n[nH]c3ccccc23)cc1)N1CCNCC1	i	x	x	x	x
Cn1ccc2c(C(=O)NCCc3ccccn3)nc(-c3cccc(N4CCOCC4)c3)cc21	-3%	i	u	u	1%
O=C(NCc1ccncc1)c1cc(C2CC2)nc2c1c(C1CCCN1)nn2-c1ccccc1 (centres undefined)	1%	x	20µM*	45µM*	x
CC(=O)N1CCN(c2nccc(Nc3ccccc3Cl)n2)CC1	-8%[88.5 µM]	x	-28%[138 µM]	-19%[172 µM]	x
Cc1cc(C)c(OCC(=O)c2ccc3c(c2)N(CCCC(=O)N2CCOCC2)C(=O)CO3)c(C)c1	i	i	-15%	-23%	3%
Cc1ccc(CN2CCc3nc(C(C)C)nc(-c4ccc(O)cc4)c3C2)cc1	u	i	u	u	1%
CC(C)(CNC(=O)c1cccc(-c2noc(C(F)(F)F)n2)c1)c1coc(-c2ccccc2)n1	i	x	x	x	x
CC(C)OC(=O)N(C)Cc1cccc(N2CCN(C(=O)c3c(Cl)cccc3Cl)CC2)c1F	x	x	u	35µM*	x
COc1ccc(-c2cc(C[C@H]3CNCC[C@H]3CC(=O)Nc3nccs3)no2)cc1	-3%[88.5 µM]	i	79µM*	100µM*	-1%[70.6 µM]
COCc1ccc2c(c1)c(OC(C)(C)C(=O)NC(C)C)nn2Cc1cccnc1	3%[88.5 µM]	i	u	-17%[172 µM]	-2%[70.6 µM]
COc1ccc(-c2cc3c(ccn3C)c(C(=O)NCc3cccnc3)n2)cc1	3%[88.5 µM]	u	u	112µM*	-30%[70.6 µM]
COCc1ccc2c(c1)c(OC(C)(C)C(=O)N1CC(O)C1)nn2Cc1ccccc1	-3%[88.5 µM]	i	100µM*	u	3%[70.6 µM]
CCN1c2cc(C(=O)Nc3ccc(F)c(C)c3)ccc2C(=O)N2CCCCCC21 (centres undefined)	3%	i	u	40µM*	-18%
O=C1COc2ccc(-c3ccccc3)nc2CN1CCOc1ccccc1	-11%[88.5 µM]	i	45µM*	u	-27%[70.6 µM]
O=C(C[C@@H]1CCNC[C@@H]1Cc1cc(CN2CCCCC2)on1)N1CCN(c2ccccc2)CC1	-24%	i	u	u	1%
CCN1c2cc(C(=O)Nc3ccc(OC)cc3)ccc2C(=O)N2CCCCCC21 (centres undefined)	i	i	u	u	6%
Cc1nc2c(OCC(=O)c3ccccc3)cccn2c(=O)c1-c1cc(C)n(-c2ccccc2)n1	i	40µM*	-26%	u	-12%
CN(Cc1cnn(-c2ccc(F)cc2)c1)c1cc(C2CC(O)C2)ncn1 (centres undefined)	i	i	u	28µM*	u
Clc1ccc(CN2CCOC[C@H](Oc3ccccc3)C2)cc1	-5%[88.5 µM]	i	-24%[138 µM]	-27%[172 µM]	-1%[70.6 µM]
O=C(C1CC1)N1CCC(c2nnc3n2C(C(=O)N2CCN(c4ncccn4)CC2)CC3)CC1 (centres undefined)	-4%	x	i	0%	x
Cc1cccc(CN2CCCCCNC(=O)CC2c2ccccc2)c1 (centres undefined)	-14%	i	40µM*	u	-17%
C[C@H]1CCCN1C(=O)c1nnc(CNCc2cccc(Cl)c2)n1-c1ccccc1	0%[88.5 µM]	i	u	u	-6%[70.6 µM]
COc1ccc(-c2nnc(C[C@@H]3C[C@@H](C(C)C)[C@H](CN(C)CCC#N)C=C3C)o2)cc1	u	i	89µM*	63µM*	u
COc1ccccc1C(=O)Nc1ccc2c(c1)CN(Cc1ccc(F)cc1)C(=O)C(C)O2 (centres undefined)	i	i	u	35µM*	-23%
O=C(CCC1CCN(C(=O)c2ccccc2Cl)CC1)NC1CC1	2%	i	-4%	-6%	4%

Bioassay records from PubChem BioAssay.
